Source: PubChem BioAssay AID2156 (Johns Hopkins Ion Channel Center, 2009)
The whole screen tested about 310,000 compounds, of which about 3,400 (1.1%) were called active. This is one part of a sample in which actives are shown more often than they occur. Values without a mark were called inactive.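 How the source made its calls: active means fluorescence ratio B-score at most minus 3 library SDs, with starting brightness B-score within 2 library SDs (cut at about -5.5 in these data); inactive means the rest, inconclusive results apart.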 Peptide text beside a SMILES is read from it. * marks the point of attachment. OPac = O=C(CO*)c1ccccc1; Bz = O=C(c1ccccc1)*

Each compound was assayed against Potassium voltage-gated channel subfamily KQT member 2 (Rattus norvegicus) (UniProt O88943) (assay: KCNQ2 channel blockers in CHO-K1 cells – cell-based, FluxOR thallium flux, B-score, primary screen (AID 2156)). Conditions: 20 min, at 10 µM; stronger effect = lower value.
Potassium voltage-gated channel subfamily KQT member 2 (Rattus norvegicus), sequence (O88943 whole entry, looked up): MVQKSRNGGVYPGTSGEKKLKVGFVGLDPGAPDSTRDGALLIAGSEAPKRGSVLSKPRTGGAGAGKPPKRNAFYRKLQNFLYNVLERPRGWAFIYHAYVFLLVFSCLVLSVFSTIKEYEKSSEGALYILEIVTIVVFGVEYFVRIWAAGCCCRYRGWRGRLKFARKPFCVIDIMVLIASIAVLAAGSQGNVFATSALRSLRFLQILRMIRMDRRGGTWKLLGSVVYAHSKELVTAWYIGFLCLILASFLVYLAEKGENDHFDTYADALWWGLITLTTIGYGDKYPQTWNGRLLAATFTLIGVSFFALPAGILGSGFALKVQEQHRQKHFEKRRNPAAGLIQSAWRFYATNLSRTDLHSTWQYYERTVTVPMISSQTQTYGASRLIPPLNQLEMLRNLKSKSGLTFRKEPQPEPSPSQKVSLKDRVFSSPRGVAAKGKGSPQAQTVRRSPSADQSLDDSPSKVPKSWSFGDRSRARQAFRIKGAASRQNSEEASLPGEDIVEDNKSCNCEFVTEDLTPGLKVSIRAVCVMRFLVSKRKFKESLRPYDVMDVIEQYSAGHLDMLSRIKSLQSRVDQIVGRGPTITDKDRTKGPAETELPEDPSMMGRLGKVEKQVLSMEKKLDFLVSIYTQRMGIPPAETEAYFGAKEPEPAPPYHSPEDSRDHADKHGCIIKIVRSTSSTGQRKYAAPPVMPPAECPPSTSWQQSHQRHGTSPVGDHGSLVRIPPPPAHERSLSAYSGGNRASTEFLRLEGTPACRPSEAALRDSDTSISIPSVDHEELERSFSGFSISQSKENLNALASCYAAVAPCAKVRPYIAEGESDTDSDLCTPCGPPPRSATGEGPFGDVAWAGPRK

Compound | B-score
O=C(OCC(=O)N1CCCC1=O)c1cc(S(=O)(=O)N2CCOCC2)ccc1Cl | -0.84
Cc1ccc(C)c(-n2cc(CN3CCN(C(=O)c4ncn[nH]4)CC3)c(-c3ccccc3)n2)c1 | -1.41
O=C(c1ccccc1Oc1ccccc1)N1CCN(c2ccc(F)cc2)CC1 | -3.32
Cc1nc2ccccc2c(C)c1C(=O)c1ccc(F)cc1 | -1.04
COc1ccc(NC(=O)CN(C)C(=O)Cc2coc3cc(C)c(C)cc23)cc1 | -0.02
Cc1ccc(OCCNC(=O)CCNS(=O)(=O)c2ccc(Br)cc2)cc1 | inactive
COc1cc(OC)cc(C(=O)NNC(=O)CNC(=O)c2ccc(Br)o2)c1 | -1.49
FC(F)(F)c1ccc2c3n(nc2c1)CCN=C3c1ccc(Cl)cc1 | inactive
CCOC(=O)CSc1nc2c(sc(=S)n2CCc2ccccc2)c(=O)n1Cc1ccco1 | -5.6 (active)
O=C(NCc1ccccc1)C(c1ccccc1)N(C(=O)c1csnn1)c1ccc(F)cc1 (configuration not stated) | -1.89
Clc1cccc(-c2nc3nc4ccccc4nc3n2Cc2ccco2)c1 | -9.06 (active)
COC(=O)[C@H](Cc1ccccc1)NC(=O)[C@@H]1C[C@H]1[C@@H](NC(=O)OCc1ccccc1)c1ccccc1 | inactive
CCCN(CC(=O)Nc1ccccc1OC)C(=O)CCC(=O)c1ccc(F)cc1 | -1.98
O=C(COC(=O)c1ccccc1Br)Nc1nnc(-c2ccccc2)o1 | -0.06
COc1cccc(CC(=O)Nc2nc(-c3ccc(OC)c(OC)c3)cs2)c1 | inactive
CCc1ccc2c(c1)C(c1ccc([N+](=O)[O-])cc1)=NNC(c1ccccc1)=N2 | -0.01
COc1ccc(N2CC(NS(=O)(=O)c3ccc4ccccc4c3)CC2=O)cc1 (configuration not stated) | -0.16
COc1ccc(Cl)cc1NC(=O)CN(C)Cc1ccc(OC)c(OC)c1 | -7.16 (active)
CCN(CC)CCn1c2c(c(SCC(=O)Nc3nc4ccccc4s3)nc1=O)CCCC2 | -0.49
COc1ccc(Cl)cc1NC(=O)CCN1CCOCC1 | -1.02
COc1ccc(Cl)cc1NC(=O)COC(=O)C(CC(C)C)N1C(=O)C2CC=CCC2C1=O (configuration not stated) | -5.8 (active)
O=C(Nc1ccccc1Cl)Nn1cnnc1 | inactive
O=C(NCc1ccccc1)C1=C[C@@H](c2ccc(C(F)(F)F)cc2)C[C@@H](OCc2ccc(CO)cc2)O1 | -7.51 (active)
O=C(CNC(=O)c1ccccc1)NCC(=O)OCC(=O)c1ccccc1 (Bz-Gly-Gly-OPac) | inactive
CCc1ccccc1NC(=O)/C(=C/c1ccccc1)c1ccccc1 | -9.3 (active)

Compound | B-score
CCN(CC(=O)Nc1ccc(NC(C)=O)cc1)C(=O)C1CC(=O)N(Cc2ccc(C)cc2)C1 (configuration not stated) | -0.36
O=C(c1cccc(F)c1)N1CCN(c2ccc([N+](=O)[O-])c(N3CCCCC3)c2)CC1 | -0.07
CC(=O)N(C1=C(Cl)C(=O)c2ccccc2C1=O)c1ccc(C(=O)O)cc1 | -10.4 (active)
C=CCn1c(SCc2csc(C)n2)nc2scc(-c3ccc(C)o3)c2c1=O | -5.75 (active)
Cc1c(C)n2c(SCC(=O)N3CCCC3)nnc2[nH]c1=O | -0.73
COc1ccccc1CCNC(=O)CN1C(=O)NC2(CCCC2)C1=O | inactive
Cc1ccc(NS(=O)(=O)c2ccc(C(=O)NCCCN3CCOCC3)cc2)cc1 | -0.52
Brc1cnc2ccccc2c1N1CCCCC1 | inactive
O=C(COC(=O)Cc1c[nH]c2ccccc12)NCCc1ccccc1 | -0.71
O=C(NC1CCCC1)C(c1ccco1)N(C(=O)c1csnn1)c1ccccc1 (configuration not stated) | inactive
Cc1cccc(C(=O)OC(C)C(=O)NC2CCCc3ccccc32)c1O (configuration not stated) | -7.78 (active)
COc1ccc(CN(C)C(=O)CC(c2ccccc2)c2ccccc2)cc1 | -2.95
Cc1ccccc1OCC(=O)NCC(=O)OCC(=O)c1ccc2ccccc2c1 | -5.95 (active)
Fc1ccccc1C(c1nnnn1Cc1ccc2c(c1)OCO2)N1CCN(Cc2ccccc2)CC1 (configuration not stated) | -1.43
O=[N+]([O-])c1ncc(Br)cc1Nc1ccccc1 | -2.54
CCCCn1c(N)c(N(Cc2ccccc2OC)C(=O)COc2cc(C)ccc2Cl)c(=O)[nH]c1=O | -0.97
CCN1CCN(c2ccc(S(=O)(=O)N3CCCCC3)cc2NC(=O)c2cccc(NC(C)=O)c2)CC1 | inactive
CN(C)CCCN1C(=O)CSC1c1ccc([N+](=O)[O-])cc1 (configuration not stated) | -0.19
CCOc1ccc2c(c1)C(c1ccc(C)cc1)=NNC(c1ccc(C)cc1)=N2 | -1.45
COc1cccc(N2CC(NS(=O)(=O)c3cccs3)CC2=O)c1 (configuration not stated) | inactive
CCOC(=O)C1=C(NC(=S)NC(=O)c2ccccc2)c2ccccc2CC1(C)C | -1.51
Cc1ccc2nc(NC(=O)CSc3nc(=O)n(CCCN(C)C)c4c3CCC4)sc2c1 | inactive
O=C(NN1CCOCC1)c1cccc(F)c1 | inactive
CC1CCN(C(=O)c2ccc3c(c2)NC(=O)CN3)CC1 | -0.25
COc1ccccc1-c1nc(SC)n[nH]1 | -0.1

Compound | B-score
Fc1ccc2[nH]c3c(N4CCSCC4)ncnc3c2c1 | -10.1 (active)
CCC1CCC/C1=N\NC(=O)c1ccc(Cl)cc1 (configuration not stated) | inactive
COc1ccc(COC(=O)NC(C(=O)O)c2ccccc2)cc1 (configuration not stated) | inactive
CCOC(=O)c1c(NC(=O)CN2C(=O)NC3(CCC(C)CC3)C2=O)sc(C)c1CC (configuration not stated) | inactive
C=CCn1c(SCC(=O)NCC2CCCO2)nc2sc(C)c(C)c2c1=O (configuration not stated) | inactive
CCOc1cc(N2CCOCC2)c(OCC)cc1NC(=O)COc1cccc(Cl)c1 | inactive
C=CCOc1ccc(/C=C/C(=O)OC(C)C(=O)Nc2ccc(NC(C)=O)cc2)cc1 (configuration not stated) | inactive
COc1ccc(-c2cnc(SCCNC(=O)c3ccc4c(c3)OCO4)[nH]2)cc1 | inactive
CCC[C@@H]1C[C@@]1(CCC)[C@@H](NC(=O)c1ccccc1)c1ccc(C(=O)OC)cc1 | -5.11
COc1cccc(NC(=O)CSc2nccn(-c3ccc4c(c3)OCCO4)c2=O)c1 | -2.03
O=C(Nc1ccon1)c1sc2ccccc2c1Cl | -0.39
CC(C)(C)Oc1ncc(Br)c(OC(C)(C)C)n1 | inactive
CCCCn1c(N)c(N(CC(C)C)C(=O)c2cccc(S(=O)(=O)N3CC(C)OC(C)C3)c2)c(=O)[nH]c1=O (configuration not stated) | inactive
COc1ccc(OC)c(NC(=O)CN(Cc2ccc(Cl)cc2)S(C)(=O)=O)c1 | -0.01
COc1ccc(C)cc1NC(=O)Nc1ccccc1SC | inactive
O=C(c1cccc(C(=O)N2CCN(c3ccc(F)cc3)CC2)c1)N1CCN(c2ccc(F)cc2)CC1 | -6 (active)
O=C(NCc1ccccc1)C(c1ccco1)N(C(=O)c1csnn1)c1ccccc1F (configuration not stated) | -6.27 (active)
O=C(COc1ccccc1)Nc1ccc(F)cc1 | -1.43
CCC1(c2ccccc2)NC(=O)N(CC(=O)Nc2ccccc2C(=O)NC2CCCC2)C1=O (configuration not stated) | inactive
O=C(NCC(=O)N1CCCC(C(F)(F)F)C1)c1ccccc1F (configuration not stated) | inactive
CC(C)CC(N=C1NC(C)(C)Cc2ccccc21)C(=O)O (configuration not stated) | -0.08
Cc1ccc2c(c1)N(CC(=O)N(Cc1ccccn1)Cc1ccco1)C(=O)C(C(C)C)O2 (configuration not stated) | -7.54 (active)
CC(OC(=O)CCCc1c[nH]c2ccccc12)C(=O)Nc1ccc(S(N)(=O)=O)cc1 (configuration not stated) | -1.39
Cc1ccc(-c2nn(-c3ccc(F)cc3)cc2C(=O)NCC(c2cccs2)N2CCOCC2)cc1 (configuration not stated) | -1.75
CC1CN(c2nc(-c3ccccc3)nnc2-c2ccccc2)CC(C)O1 (configuration not stated) | -6.3 (active)

Compound | B-score
CC(=O)CC[C@@H](C)O[C@@H]1OC(C)[C@H](O)CC1O (some centres not stated) | -0.8
Cn1nccc1C(=O)NC1CCCc2c1cnn2-c1ccccc1F (configuration not stated) | inactive
COc1ccccc1NC(=O)CSc1nnc(-c2ccoc2C)n1CCc1ccccc1 | -8.21 (active)
O=C(Nc1ccccc1)N1CCN(C(=O)Nc2ccccc2)CC1 | inactive
O=C1c2oc3ccccc3c(=O)c2C(c2cccc(O)c2)N1c1ccccn1 (configuration not stated) | -0.06
Cc1ccc(C2=N/C(=C\c3ccc(OS(=O)(=O)c4ccc(C)cc4)cc3)C(=O)O2)cc1 | -7.24 (active)
COc1cccc(NC(=O)CN(C)C(=O)CSCc2nc3scc(-c4cccs4)c3c(=O)[nH]2)c1 | inactive
CC1(c2cccc([N+](=O)[O-])c2)CC(C)(C)N(C(=O)c2ccccc2)c2ccccc21 (configuration not stated) | -7.53 (active)
CCOC(=O)CC1(NC(=O)c2cc(COc3cncc(Cl)c3)on2)CCCCC1 | -1.68
COc1ccc(C(=O)c2c3ccc([N+](=O)[O-])cc3[n+]([O-])n2CCCN)cc1 | -0.22
COc1cc(NC(=O)CSC(=S)N2CCCC2)c(OC)cc1Cl | inactive
CC(C)(C)[C@H]1C=C(C(=O)NCc2ccccc2)O[C@@H](OCc2ccc(CO)cc2)C1 | -1.3
Cc1ccc(S(=O)(=O)N2CCN(C(=O)c3ccc(-n4cncn4)c([N+](=O)[O-])c3)CC2)cc1 | -0.29
CCS(=O)(=O)c1cc([N+](=O)[O-])c(Sc2ccccc2N)s1 | inactive
N#CC1(NC(=O)COC(=O)CSc2ccc(F)cc2)CCCCC1 | inactive
C=CCn1c(SCC(=O)/C(C#N)=C(\C)N)nc2sc(C)c(C)c2c1=O | -7.77 (active)
O=C(COc1coc(CN2CCN(c3ccccc3F)CC2)cc1=O)N1CCc2ccccc21 | inactive
CC1CCN(c2ccc(-c3ccc(NC(=O)c4ccco4)cc3)nn2)CC1 | inactive
Cc1ccc(C)c(NC(=O)C2Cc3ccccc3CN2C(=O)OCc2ccccc2)c1 (configuration not stated) | -6.25 (active)
Cc1ccc(S(=O)(=O)N2CCN(C(=O)Cc3sc(C)nc3-c3ccc(F)cc3)CC2)c(C)c1 | -0.7
CC(=O)N1N=C(c2ccccc2)OC1c1cccnc1 (configuration not stated) | inactive
CC1CCN(C(=O)COC(=O)c2cc(S(=O)(=O)N3CCOCC3)ccc2Cl)CC1 | inactive
